Measured values: PubChem BioAssay (NCATS)
Inconclusive results are not listed. The source made the active and inactive calls. Calls come from the whole dose curve; as a rule, active = well fitted inhibition curve with a large enough effect; inconclusive = small, poorly fitted or top-dose-only effect; inactive = flat fitted curve, though single readings scatter.

Assays:
[1] = Drug repurposing screens with cells derived from glioblastoma tumor samples (AID 1345199); conditions: GBM patient neurospheres viability, ATP luminescence, 48 h; note: nearly all actives have a fitted effect of over 40% in size
Procedure, shortened: (§1)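 Primary testing used CD133+ neurospheres from four GBM patients, seven concentrations, 48 h exposure and ATP-based viability; confirmation added three slower-growing patient lines.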

[2] = tested on: astro; assay: as above; conditions: viability, ATP luminescence, 48 h; series mostly up to 45.9 µM
Procedure, shortened: as §1

[3] = at 45.9 µM (top of the series), tumour line B
[4] = at 45.9 µM (top of the series), tumour line D
[5] = at 46.1 µM (top of the series), tumour line C
% is set by controls: 0 for no effect and ±100 for the full control effect; potency is the fitted concentration of half-maximal effect.

## CN[C@@H]1CCc2[nH]c3ccc(C(N)=O)cc3c2C1
[1]; [3]
  activity, negative = cell killing: -9.15% (inactive)
[1]; [4]
  activity, negative = cell killing: -11.6% (inactive)
[1]; [5]
  activity, negative = cell killing: 28.3% (inactive)
[2]
  Potency: inactive

## O=C[C@H](O)[C@@H](O)[C@H](O)[C@H](O)CO
[1]; [3]
  activity, negative = cell killing: -4.49% (inactive)
[1]; [4]
  activity, negative = cell killing: -7.76% (inactive)
[1]; [5]
  activity, negative = cell killing: 7.35% (inactive)
[2]
  Potency: inactive

## CC(=O)O[C@H]1C[C@@H]2CC[C@@H]3[C@H](CC[C@@]4(C)[C@H]3C[C@H](N3CC[N+](C)(C)CC3)[C@@H]4OC(C)=O)[C@@]2(C)C[C@@H]1N1CC[N+](C)(C)CC1
[1]; [3]
  activity, negative = cell killing: -3.42% (inactive)
[1]; [4]
  activity, negative = cell killing: 1.51% (inactive)
[1]; [5]
  activity, negative = cell killing: 2.56% (inactive)
[2]
  Potency: inactive

## CC(=O)O[C@H]1CC[C@@]2(C)C(=CC[C@H]3[C@@H]4CC[C@H](C(C)=O)[C@@]4(C)CC[C@@H]32)C1
[1]; [3]
  activity, negative = cell killing: -9.15% (inactive)
[1]; [4]
  activity, negative = cell killing: -28.1% (inactive)
[1]; [5]
  activity, negative = cell killing: -12% (inactive)
[2]
  Potency: inactive

## C=C1C(=C/C=C2\CCC[C@]3(C)[C@@H]([C@H](C)CCCC(C)(C)O)CC[C@@H]23)C[C@@H](O)C[C@@H]1O
[1]; [3]
  activity, negative = cell killing: -26.6% (inactive)
[1]; tumour line A
  Potency: 17.8 µM (active)
[1]; tumour line D
  Potency: 20 µM (active)
[2]
  Potency: 22.4 µM (active)

## O=C(O)[C@@H](O)[C@H](O)[C@H](O)[C@@H](O)C(=O)O (tested in a mixture with another compound)
[1]; [3]
  activity, negative = cell killing: -6.98% (inactive)
[1]; [4]
  activity, negative = cell killing: -10.8% (inactive)
[1]; [5]
  activity, negative = cell killing: -8.08% (inactive)
[2]
  Potency: inactive

## COc1ccc(C2NC(=S)N3C(c4ccc(OC)c(OC)c4)NC(=S)N23)cc1OC (stereo not drawn)
[1]; [3]
  activity, negative = cell killing: -19.2% (inactive)
[1]; [4]
  activity, negative = cell killing: -8.84% (inactive)
[1]; [5]
  activity, negative = cell killing: 3.81% (inactive)
[2]
  Potency: inactive
